# Results filed as inconclusive are left out. Active and inactive are the calls of the source. The call rests on the fitted dose curve; in most records, active means well fitted activation curve with a large enough effect; inconclusive means small, poorly fitted or top-dose-only effect; inactive means no such curve, though single readings can be large or run the other way.
# Test: qHTS Assay for NPC1 Promoter Activators: Hit Validation Using Renila Luciferase Read-Out for NPC1
# Conditions: Huh7 NPC1 promoter-luciferase reporter, luminescence, 24 h; series mostly up to 76.9 µM
# Description: Niemann Pick Type C (NPC) is a rare neurodegenerative lipidosis that is characterized by lipid storage in the endosomal/lysosomal system. Treatment modalities for this devastating disease are currently non-existent due to the severe obstacles associated with accessing the central nervous system with proteins or genes. The majority of mutations causing NPC disease are missense mutations that are distributed throughout the length of the NPC1 protein, with the most prevalent being the I1061T allele. Although NPC1 mutant proteins may be functional, they are typically trapped in the ER due to misfolding. […] We have developed and optimized a cell based renilla luciferase reporter assay in 1536 well format for the identification of up-regulators of the mutant Rab9 promoter. This assay presents data on the validation of hits from the primary screen, which used a firefly luciferase read-out. NIH Chemical Genomics Center [NCGC] NIH Molecular Libraries Probe Production centers Network [MLPCN] MLPCN Grant: MH089375 Assay Submitter (PI): Yiannis A. Ioannou
# Huh7 cells stably expressing NPC promoter-luciferase will be seeded at 1,500 cells/well in 5 uL in 1,536-well white opaque plates with 23 nL/well of compound in DMSO solution. The assay plates will be incubated at 37 deg C for 24 hours, after which 3 uL/well BriteLite plus luciferase detection reagent mixture (Perkin Elmer) will be added. Luminescence signal will be measured in a ViewLux plate reader (Perkin Elmer) after a 10 minute incubation at the room temperature.
row,Compound,outcome
1,CCC(=NCc1cccnc1)c1c(O)n(-c2ccccc2)c(=O)[nH]c1=O,inactive
2,Cc1cccn2c(NCC3CCCO3)c(C(C)C)nc12 (stereo unspecified),inactive
3,COc1cccc(CCNCc2ccc(SC)cc2)c1,inactive
4,O=C1c2ccccc2C(=O)N1Cc1nc2ccccc2c(=O)n1-c1cccnc1,inactive
5,COc1ccc(C(CC(=O)N2CCC3(CC2)OCCO3)NS(=O)(=O)c2ccc(F)cc2)cc1 (stereo unspecified),inactive
6,CN1CCc2cc3c(c4c2C1Cc1ccccc1-4)OCO3 (stereo unspecified),inactive

# Source: PubChem BioAssay AID720526 (National Center for Advancing Translational Sciences (NCATS), 2013)
